HT1080-NT tox: qHTS for induction of synthetic lethality in tumor cells producing 2HG: qHTS for the HT-1080-NT fibrosarcoma cell line; HT-1080-NT fibrosarcoma viability, CellTiter-Glo ATP luminescence, 48 h; Potency, µM (titrated, usually from 46.1 µM), inactives show at the highest dose activity, negative = less viability, most hits filed as cytotoxic; 360,000 compounds, 1.6% hits;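 further: NT is the 2HG producing partner of a matched IDH1 knockdown line; potency means the concentration at half of the fitted maximal effect; 0% = DMSO-treated cells and -100% = media-only wells without cells; nearly all actives have a fitted effect of over 55% in size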
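A 48-hour cytotoxicity screen used HT-1080-NT cells plated 2 hours before compound delivery. ATP-based CellTiter-Glo luminescence measured viability, normalized to DMSO and no-cell controls.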
DT40 TDP1 CPT: qHTS for Inhibitors of human tyrosyl-DNA phosphodiesterase 1 (TDP1): qHTS in cells in presence of CPT; 420,000 compounds, 12% hits; Potency, µM (series often up to 46.2 µM), without a hit: top-dose activity change, negative = growth inhibition, hits mostly inhibitors; chicken DT40 Tdp1-/-;hTDP1 cells + 20 nM CPT, ATP luminescence, 48 h; further: potency means the concentration at half of the fitted maximal effect; nearly all actives have a fitted effect of over 55% in size
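Chicken DT40 Tdp1-/- cells stably complemented with human TDP1 were seeded at 400 cells/well in medium containing 20 nM camptothecin, exposed to pin-transferred compounds, and grown at 37 °C for at least 48 hr. Viability was read as ATP luminescence.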
DT40 TDP1 no CPT: qHTS for Inhibitors of human tyrosyl-DNA phosphodiesterase 1 (TDP1): qHTS in cells in absence of CPT. DT40 Tdp1-/- hTDP1 cells, no CPT, ATP luminescence, 48 h. Potency, µM (series often up to 46.2 µM), without a hit: top-dose activity change, negative = growth inhibition, usual class: inhibitors. 420,000 compounds, 15% hits; further: potency means the concentration at half of the fitted maximal effect; nearly all actives have a fitted effect of over 55% in size
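DT40 Tdp1-/-;hTDP1 cells, no CPT (DMSO vehicle only), 400 cells/well; compounds pin-transferred; ≥48 hr, 37 °C; CellTiter-Glo 30 min RT dark, luminescence read.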
HT1080 IDH1KD tx: qHTS for induction of synthetic lethality in tumor cells producing 2HG: qHTS for the HT-1080-IDH1KD cell line; HT-1080 IDH1 knockdown viability, ATP luminescence, 48 h; Potency, µM (series often up to 46.1 µM), without a hit: top-dose activity, negative = toxicity, most hits filed as cytotoxic; 360,000 compounds, 2% hits; AID 686971, 2013;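 further: potency means the concentration at half of the fitted maximal effect; 0% = DMSO wells and -100% = cell-free medium wells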
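Cytotoxicity counter-line: IDH1KD HT-1080, 48 h, CellTiter-Glo. Curves classed by r2, magnitude and activity.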
IL-1B inflam inh: qHTS for Inhibitors of Inflammasome Signaling: IL-1-beta AlphaLISA Primary Screen; THP-1 LPS/ATP IL-1B secretion, AlphaLISA, 16 h; stronger effect = lower value; activity change, % at 57.5 µM; 360,000 compounds, 4.7% hits; AID 743279, 2014; in the data active means activity change below about -50%; inconclusive means mostly about -30% to -49%
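Secreted IL-1B measured by AlphaLISA bead assay after 16 h compound exposure of THP-1 cells; compounds (final up to 57.5 uM) added 1 h before LPS (250 ng/mL) and ATP (1.25 mM) stimulation; lower signal means less secretion.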
* = called active by the depositor; ? = inconclusive; . = no result shown; [ ] = dose if it differs, or a comment. Only some compounds are listed: those with a hit (about 19% of all), similar ones and a draw of the others. Unless noted, the call rests on the fitted dose curve; in most records, active means well fitted curve in the direction sought with a large enough effect; inconclusive means small, poorly fitted or top-dose-only effect, or another doubt; inactive means no such curve, though single readings can be large; an effect the other way counts as inactive or inconclusive. Unless noted, on the % scale 0 is the no-effect control and ±100 the full control effect.

SMILES	HT1080-NT tox	DT40 TDP1 CPT	DT40 TDP1 no CPT	HT1080 IDH1KD tx	IL-1B inflam inh
CCS(=O)(=O)N1Cc2ccccc2CC1C(=O)N1CCN(c2cccc(C)c2C)CC1 (stereo unspecified)	-2%	?	15µM*	-3%	4
COc1cc(=O)n2c(c1C(=O)NCc1ccco1)CCN(Cc1cccc(Cl)c1)CC2	.	14%[9.04 µM]	-26%	.	.
COc1cc(C2C=C(C(=O)O)Nc3ncnn32)ccc1O (stereo unspecified)	.	-20%	-6%	.	.
CCc1nc2c(OCc3cc(Cl)cc(Cl)c3)cccn2c1N(C)C(=O)c1ccccc1F	18µM*	?	?	?	-58*
COC(=O)Cc1c(C)[nH]n(-c2cc(Cl)cc(Cl)c2)c1=O	?	3%	2%	?	-65*
O=C(Nc1cc(Cl)cc(Cl)c1)c1ccc(F)c(S(=O)(=O)N2CCN(c3ccccc3F)CC2)c1	.	5.8µM*	7.3µM*	.	.
O=C(CCSCc1cccc(Cl)c1)NCc1ccccc1Cl	.	?	26µM*	.	.
C=C(C)c1cccc(C(C)(C)NC(=O)N2CCN(CC(N)=O)CC2)c1	-5%	0%	-15%	0%	-6
Cn1cc(S(=O)(=O)N2CCCC2)cc1C(=O)N1CCN(c2cccc(Cl)c2)CC1	?	?	?	-26%	-12
Cc1cnc(-n2ncc(C(=O)NCCc3cccnc3)c2C)nc1-c1cccs1	.	-5%[9.04 µM]	21µM*	.	.
Cc1ccc(-c2noc(C3CCCN(C(=O)c4ccc(Cl)cc4)C3)n2)o1 (stereo unspecified)	-19%	?	13µM*	-17%	?
CCC1(CC)Cc2ccccc2C(C2=C(O)CC(C)(C)CC2=O)=N1	22%	-11%	-14%	14%	2
Cc1ccccc1Oc1nc2ccccn2c(=O)c1/C=C(\C#N)C(=O)Nc1c(C)n(C)n(-c2ccccc2)c1=O	-12%	?	?	-18%	0
COc1cc2c(cc1OC)n(CC(=O)c1cc(C)ccc1C)c(=O)n1nc(CCn3nc(C)cc3C)nc21	.	6%	-23%	.	.
O=C(CCn1c(=O)[nH]c2ccccc2c1=O)NCCSCc1ccccc1	20%	-4%	-3%	17%	2
CC(=O)c1cccc(NC(=O)c2cc(S(=O)(=O)N3CCCCC3)ccc2N2CCOCC2)c1	-8%	?	?	-16%	8
COC(=O)[C@]12CCCCC=C1N(Cc1ccccc1)C(=O)[C@H](CC(=O)N1CCC(c3ccccc3)CC1)C2	?	?	?	?	-18
COc1cccc(N2CCN(C(=O)Cn3ncc4c(=O)oc5ccccc5c43)CC2)c1	.	16µM*	18µM*	.	.
c1ccc(C2Nc3ccccc3Oc3ccccc32)cc1 (stereo unspecified)	-27%	-18%	-14%	-22%	8
COc1cc(CNC(=O)c2cc(-c3ccc(F)cc3OC)n[nH]2)cc(OC)c1	17%	-20%	-10%	22%	0
O=C(Nc1ccc(F)cc1)c1nc(S(=O)(=O)Cc2ccccc2)ncc1Cl	23µM*	2.1µM*	1.6µM*	15µM*	-95*
c1ccc(-c2nc(-n3ccnc3)nc(-n3ccnc3)n2)cc1	-6%	21µM*	10µM*	-24%	-84*
Cc1ccc(C(=O)COC(=O)CSc2cccc3cccnc23)c(C)c1	-8%	?	-30%	-27%	-88*
CCOC(=O)c1c(NC(=O)CSC(=S)N2CCOCC2)sc(C)c1C	-6%	-13%	-29%	-22%	0
COC(=O)C1=C(C)NC(C)=C(C(=O)OC(C)(C)CN(C)CCC(c2ccccc2)c2ccccc2)C1c1cccc([N+](=O)[O-])c1 (stereo unspecified)	.	8.4µM*	8.4µM*	.	.
SMILES	HT1080-NT tox	DT40 TDP1 CPT	DT40 TDP1 no CPT	HT1080 IDH1KD tx	IL-1B inflam inh
Oc1cc(CNC2CCCCC2)c(O)cc1CNC1CCCCC1	1%	18µM*	5.8µM*	1%	-19
CC(C)OC(=O)c1ccc(NCc2cc(O)ccc2O)cc1	21µM*	1.2µM*	2.3µM*	18µM*	-101*
NC(=O)C1(N2CCCCC2)CCN(S(=O)(=O)c2cc(Cl)ccc2Cl)CC1	-7%	-20%	-8%	-6%	-10
COc1ccc(-c2c3c(nc4sc5c(Cl)nc(C)nc5c24)CCC3)cc1	14%	3%	-9%	11%	6
C=CCc1cccc2cc(C(=O)NCc3cccnc3)c(=O)oc12	11%	?	-28%	0%	?
CN(C)CCCNS(=O)(=O)c1ccc(N2CCN(Cc3ccc4c(c3)OCO4)CC2)c([N+](=O)[O-])c1	?	23µM*	21µM*	?	-70*
COc1ccc(C(=O)N/N=C/c2c(CO)cnc(C)c2O)cc1	-14%	5.8µM*	23µM*	-18%	33
Cc1c2cnn(CC(=O)N3CCN(c4ccccc4)CC3)c(=O)c2c(C)n1Cc1ccccc1Cl	.	?	2%	.	.
O=C1N=C(c2ccccc2)S/C1=C\c1cccs1	2%	-27%	-19%	1%	-25
CCOc1ncccc1C(=O)N(C)CC1COc2ccccc2O1 (stereo unspecified)	15%	?	-8%	18%	-9
COc1ccc([N+](=O)[O-])cc1NC(=O)C(C)OC(=O)/C=C/c1ccco1 (stereo unspecified)	-4%	-13%	?	-5%	0
Cc1cc(Br)ccc1NC(=O)CNC(=O)CNc1cccc([N+](=O)[O-])c1	-10%	21µM*	?	-17%	-24
CCC(=O)Nc1cc(C(=O)O)ccc1S(=O)(=O)c1ccc(C)cc1	20%	13%	3%	20%	21
CC1=CC(C)(C)n2c(O)c(C3=NC(=S)NC3=O)c3cc(OC(=O)c4cccc5ccccc45)cc1c32	0%	?	23µM*	?	-4

From PubChem
